Hit rate of the full screen: of about 330,000 compounds, about 10,000 (3%) were called active. This excerpt belongs to a sample that is enriched for actives. A number with no mark means an inactive call.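 The calls were made as follows: active = inhibition of at least 50% at 8 µM in the primary screen; inactive = the rest.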

Protein Mdm4 (Homo sapiens) + E3 ubiquitin-protein ligase Mdm2 (Homo sapiens), sequence (O15151 whole entry, looked up): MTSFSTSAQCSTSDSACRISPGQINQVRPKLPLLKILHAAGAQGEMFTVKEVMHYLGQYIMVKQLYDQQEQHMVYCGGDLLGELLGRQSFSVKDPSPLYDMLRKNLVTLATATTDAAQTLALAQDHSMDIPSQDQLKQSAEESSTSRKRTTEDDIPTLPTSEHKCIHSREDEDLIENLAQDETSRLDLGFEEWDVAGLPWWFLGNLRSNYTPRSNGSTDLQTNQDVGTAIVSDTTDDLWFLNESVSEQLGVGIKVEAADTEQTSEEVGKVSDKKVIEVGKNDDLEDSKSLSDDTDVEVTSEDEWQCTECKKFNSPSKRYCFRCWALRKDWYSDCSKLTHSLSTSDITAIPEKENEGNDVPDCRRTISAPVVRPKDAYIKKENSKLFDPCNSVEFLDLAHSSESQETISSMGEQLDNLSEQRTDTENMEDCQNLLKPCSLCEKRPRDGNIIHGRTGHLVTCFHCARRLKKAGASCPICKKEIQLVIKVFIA
Protein Mdm4 (Homo sapiens) + E3 ubiquitin-protein ligase Mdm2 (Homo sapiens), sequence (Q00987 whole entry, looked up): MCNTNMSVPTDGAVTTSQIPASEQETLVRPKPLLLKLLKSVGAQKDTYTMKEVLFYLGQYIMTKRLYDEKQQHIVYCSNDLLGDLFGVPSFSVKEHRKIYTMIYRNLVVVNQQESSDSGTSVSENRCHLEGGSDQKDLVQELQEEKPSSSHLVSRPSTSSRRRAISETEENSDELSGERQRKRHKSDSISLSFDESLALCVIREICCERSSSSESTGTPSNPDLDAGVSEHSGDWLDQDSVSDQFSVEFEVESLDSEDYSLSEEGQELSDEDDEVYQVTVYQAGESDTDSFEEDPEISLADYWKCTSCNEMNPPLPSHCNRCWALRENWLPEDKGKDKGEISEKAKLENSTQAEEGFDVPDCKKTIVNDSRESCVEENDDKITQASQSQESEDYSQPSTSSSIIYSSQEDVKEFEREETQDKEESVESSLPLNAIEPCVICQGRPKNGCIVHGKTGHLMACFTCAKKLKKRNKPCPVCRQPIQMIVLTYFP

This experiment has as its target Protein Mdm4 (Homo sapiens) + E3 ubiquitin-protein ligase Mdm2 (Homo sapiens) (UniProt O15151+Q00987). As to the kind of experiment: disruptors of Mdm2/MdmX RING complex – cell-based, luminescence, split luciferase, SaOS-2, uHTS, primary screen (AID 485346). The following applies: SaOS-2 split-luciferase Mdm2/MdmX complementation, at 8 µM, hits give high values.
What is called inhibition is the drop in the measured response relative to a control, in per cent. Turning to `CC1(C)S[C@@H]2[C@H](NC(=O)COc3ccccc3)C(=O)N2C1C(=O)OCc1ccccc1` (stereo partly drawn), the inhibition was -0.93%.

In the case of `O=C(Cn1ccc2cc(S(=O)(=O)N3CCCC3)ccc21)NCc1ccccc1`, the inhibition is 12.6%.

For `CC(=O)c1nc2ccccc2n1Cc1ccccc1`, the inhibition is 4.16%.

As for `O=C(NCC1CCCO1)c1ccc2ccccc2n1` (stereo not drawn), the inhibition is -19.2%.

`CCOc1ccc(NC(=O)CSc2nncn2C)cc1`: the inhibition was 6.1%.

`Cc1ccc(NC(=O)CC2C(=O)N(Cc3ccccc3)C(=S)N2NC(=O)c2cccc(F)c2)c(C)c1` (stereo not drawn): the inhibition was 6.53%.

For the compound `CCN(CC)CCn1cnc2c1c(=O)n(CCOC(=O)c1cc(OC)c(OC)c(OC)c1)c(=O)n2C`, the inhibition was 11.6%.

On to `CCOc1ccc(-c2cc(C(=O)N/N=C/c3ccc(O)cc3)c3ccccc3n2)cc1`, for which the inhibition was 76.9% (active).

As to `OCCNc1nc(Nc2ccc(Cl)c(Cl)c2)nc2ccccc12`, the inhibition is 80.6% (active).

For the compound `COc1ccc(S(=O)(=O)N2CCN(c3cnccn3)CC2)cc1`, the inhibition was 13.5%.

Consider `CCNC(=O)N(CC)C[C@H]1N[C@@](CC)(C(=O)OC)[C@H]2C(=O)N(Cc3ccccc3)C(=O)[C@@H]12`, for which the inhibition is 13.8%.

Turning to `O=C(NCCN1CCOCC1)c1ccc(/C=C2\Sc3ccccc3N(Cc3ccc(F)cc3)C2=O)cc1`, the inhibition is 62.4% (active).

On to `Cc1ccc(Cl)c(NC(=O)CN(C)CC(=O)Nc2ccc(F)c(F)c2F)c1Cl`, for which the inhibition is -0.971%.

On to `CCOC(=O)c1c(NC(=O)c2ccc(S(=O)(=O)N(C)CC3CCCO3)cc2)sc2c1CC(C)(C)NC2(C)C` (stereo not drawn), for which the inhibition is 79.5% (active).

`COc1ccc(N2CCN(C(CNS(=O)(=O)c3ccc(C)cc3)c3ccccc3)CC2)cc1` (stereo not drawn): the inhibition was 10.9%.

Regarding `Cc1nc(SCC(=O)Nc2cc(C)on2)c2c(C)c(C)sc2n1`, the inhibition was 79.8% (active).

Regarding `Cc1ccc(S(=O)(=O)CC(=O)Nc2nnc(C)s2)cc1`, the inhibition is 7.87%.

For the compound `Cc1nnc(NCCO)c2ccccc12`, the inhibition was -14%.

Consider `CC(=O)Nc1ccc(S(=O)(=O)Nc2ccc(N3CCCCC3)cc2)cc1`, for which the inhibition is 55% (active).

For `CCOC(=O)/C(C#N)=C\c1c(C)cc(C)c(COC(C)=O)c1C`, the inhibition is 14.2%.

As for `COc1ccc(-n2c(SCC(=O)Nc3sc4c(c3C#N)CCCC4)nnc2-c2ccc(O)cc2)cc1`, the inhibition was 33.8%.

Turning to `N#Cc1c(N)sc2c1CCN(C(=O)OCc1ccccc1)C2`, the inhibition was 17.8%.

Take `Cc1cc(C)n2nc(C(=O)OCC(=O)N(C)CC(=O)Nc3ccc(F)cc3)nc2n1`: the inhibition is -1.93%.

For `COc1cc(NS(=O)(=O)c2ccc(NC(=O)c3ccc(S(=O)(=O)N4CCCCC4)cc3)cc2)ncn1`, the inhibition was 13.5%.

With `Cc1cc(NCc2cccnc2)no1`, the inhibition was 0.68%.

On to `CCOc1cc(C(=O)N2CCc3cc(OC)c(OC)cc3C2)ccc1OC(F)F`, for which the inhibition was 51% (active).

On to `Cc1cccc(NC(=O)c2nnn(-c3cccc(C(F)(F)F)c3)c2N)c1`, for which the inhibition was 8%.

Consider `CC1=C(C(=O)OCc2ccccc2)C(c2ccc(C(F)(F)F)cc2)NC(=O)N1CCCCCC(=O)O` (stereo not drawn), for which the inhibition is 4.93%.

For the compound `CCC1CCCCN1CCCNC(=O)Cn1nc(-c2ccccc2)ccc1=O` (stereo not drawn), the inhibition is 5.14%.

For `Cc1cccc(-[n+]2c(-c3cccc(Br)c3)[nH]c3nc4ccccc4nc32)c1`, the inhibition was 42.8%.

Regarding `O=c1[nH]c(/C=C\c2cccc(C(F)(F)F)c2)nc(O)c1[N+](=O)[O-]`, the inhibition was -7.22%.

For `CC(=O)Nc1ccc(NC(=O)C2CCCN(S(=O)(=O)c3ccc(Cl)cc3)C2)cc1` (stereo not drawn), the inhibition is 55.6% (active).

On to `Cc1ccc(C(=O)NCC(=O)NCc2cc(=O)n(C)c(=O)n2C)cc1`, for which the inhibition was -0.269%.

Regarding `NC(=O)CC(NC(=O)Cc1ccc(Br)cc1)c1ccc(NC2CC3CCC2C3)c([N+](=O)[O-])c1` (stereo not drawn), the inhibition is 9.79%.

Consider `CC(=O)c1ccc(S(=O)(=O)N2CCN(c3nc4c(C)c(C)ccc4cc3C#N)CC2)cc1`, for which the inhibition was 32.9%.

Consider `CCc1cc2cc(OC)ccc2nc1SCC(=O)Nc1cc(OC)c(OC)cc1C(=O)O`, for which the inhibition was 17%.

Turning to `CC(CNC(=O)c1ccc(N)cc1)NC(=O)c1ccc(N)cc1` (stereo not drawn), the inhibition was -17.5%.

On to `Cn1cc([N+](=O)[O-])c(C(=O)Nc2ccc3c(c2)OCCO3)n1`, for which the inhibition was 15.1%.

As for `CC1C(=O)N(Cc2ccccc2)c2ccccc2N1C(=O)c1ccccc1` (stereo not drawn), the inhibition is 4.7%.

`CCc1cc2c(N3CCN(c4nnc(CC)s4)CC3)ncnc2s1`: the inhibition was 29.4%.

Regarding `O=C(CNC(=O)c1ccccc1F)OCC(=O)c1c[nH]c2ccccc12`, the inhibition was 6.82%.

For `COc1ccc(-c2cc(C(=O)N/N=C/c3cccnc3)c3ccccc3n2)c(OC)c1`, the inhibition was -12.7%.

With `CN(C)/C(CN1CCCCC1)=C1\N=C(c2ccccc2)OC1=O`, the inhibition was 0.454%.

In the case of `CC(=O)c1ccc(NC(=S)N(Cc2ccccc2)C(C)C2CC2)cc1` (stereo not drawn), the inhibition was 29.9%.

In the case of `COc1ccc(-c2nn(C)c(=O)c3ccccc23)cc1CNC(=O)C1CCCCC1`, the inhibition was 13%.

For the compound `O=C(CN1CCC(NC(=O)C2CC2)CC1)Nc1ccccc1[N+](=O)[O-]`, the inhibition is 15.4%.

Regarding `CSc1ncc(Sc2ccccc2)c(C(=O)O)n1`, the inhibition is 8.72%.

In the case of `O=C1CCCC2=C1C(c1ccccc1)n1c(s/c(=C/c3cccc(F)c3)c1=O)=N2` (stereo not drawn), the inhibition was -4.28%.

On to `Cc1cccc(-n2c(C)cc(/C=N/NC(N)=S)c2C)c1`, for which the inhibition is -13.2%.

`O=C(NCc1ccccc1Cl)C(=O)NCC1CCCN1S(=O)(=O)c1cccs1` (stereo not drawn): the inhibition was 2.29%.

Take `O=C(COc1ccccc1F)Nc1nc(-c2ccccn2)cs1`: the inhibition is 72.2% (active).

`CN(C)CCCN(C(=O)c1ccc(S(=O)(=O)N2CCCc3ccccc32)cc1)c1nc2ccc(F)cc2s1`: the inhibition is 76% (active).

For `COc1ccc(CC(=O)Nc2ccc(C(=O)NC(C)(C)C)cc2)cc1`, the inhibition was -11.9%.

Consider `COc1ccc(NS(=O)(=O)c2cc(NC(=O)COc3ccccc3F)ccc2OC)cc1`, for which the inhibition was 14.4%.

For `Cc1ccc(S(=O)(=O)N2CCC(N3CCCCCC3)CC2)cc1`, the inhibition was 1.35%.

As to `CCOC(=O)N1CCN(C(=O)c2ccc(S(=O)(=O)c3ccc(C)cc3)c(NC(C)=O)c2)CC1`, the inhibition was 50.8% (active).

As for `CCOC(=O)C(Sc1ncc(C#N)c(N)n1)C(C)C` (stereo not drawn), the inhibition is 15.2%.

With `COC(=O)c1sc(SC)c(S(=O)(=O)C(C)C)c1N/N=C(\C#N)S(=O)(=O)c1ccccn1`, the inhibition is 9.73%.
